Rows were chosen to be rich in hits. Some 3.5% of all compounds tested hit in one or more screens of this group.
FBW7 act – activators of human E3 ligase FBW7; Q969H0; AlphaScreen FBW7–phospho-cyclin E peptide binding, activator screen; normalized activity (activation), % at 26.1 µM; 0.13% of 650,000 active; AID 1259310; in the data active = normalized activity above about 1.9%;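 note: purified mutant Fbw7 with reduced substrate affinity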
MITF primary – inhibitors of human MITF; AlphaScreen MITF homodimerization, bead proximity signal; inhibition, % at 2.6 µM; 0.91% of 650,000 active; in the data active = inhibition above about 50%
Target sequence (O75030 whole entry, looked up): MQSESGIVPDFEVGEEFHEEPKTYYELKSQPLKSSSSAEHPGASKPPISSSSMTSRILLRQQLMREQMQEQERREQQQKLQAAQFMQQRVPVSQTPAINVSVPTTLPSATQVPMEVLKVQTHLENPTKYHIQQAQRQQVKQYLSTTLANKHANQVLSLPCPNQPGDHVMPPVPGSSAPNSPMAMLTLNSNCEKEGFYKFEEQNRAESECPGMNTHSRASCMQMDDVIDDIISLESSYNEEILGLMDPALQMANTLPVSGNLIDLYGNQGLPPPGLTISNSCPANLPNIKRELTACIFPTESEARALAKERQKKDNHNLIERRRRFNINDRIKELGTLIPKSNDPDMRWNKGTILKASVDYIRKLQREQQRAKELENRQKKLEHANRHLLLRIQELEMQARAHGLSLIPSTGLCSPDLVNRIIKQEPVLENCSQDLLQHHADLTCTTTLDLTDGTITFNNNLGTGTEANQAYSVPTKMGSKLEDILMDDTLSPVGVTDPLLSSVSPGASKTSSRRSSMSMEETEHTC
TEAD-YAP block – TEAD-YAP interaction inhibition | HEK-TIYL cells, TEAD-Gal4/YAP UAS-luciferase luminescence | inhibition, % at 9.12 µM | 1.4% of 640,000 active; in the data active = inhibition above about 32%
GPR151 activ – activates the human receptor GPR151; 1% of 650,000 active; activation, % at 11.2 µM; AID 1508602; PathHunter beta-arrestin GPR151 cells, luminescence; Q8TDV0; in the data active = activation above about 4.9%
GPR151 confirm – human GPR151 activation, confirmation screen. shares compounds with GPR151 activ. GPR151 PathHunter beta-arrestin cells, luminescence, 90 min; % of EA-reagent control over plate median. activation, % at 11.2 µM. 6,700 tested, under 10 active;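 active = mean percent activation across replicates above the confirmation screen cutoff of 4.91%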
GPR119 counter – activates human GPR119 in a GPR151 counter-screen; shares compounds with GPR151 activ; GPR119 PathHunter beta-arrestin cells, luminescence, 90 min; 0 = compound-well median, 100 = enzyme-acceptor control; activation, % at 11.2 µM; 0.3% of 6,700 active; AID 1508611;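 active = mean percent activation in the counterscreen above 29.09%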;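 note: counterscreen on off-target GPR119 to flag nonselective hits from the GPR151 activator screen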
Of the large screens only hits and unclear results are named; the others gave an inactive call (follow-up assays come after a bar, where shown).

CCC(=O)Nc1cccc2ncccc12	none
CCc1ccccc1NC(=O)c1sc2nc3c(cc2c1N)C(=O)CC(C)(C)C3	none
Cc1cc(Br)ccc1NC(=O)NCc1noc2ccccc12	GPR151 activ 6.1 | GPR151 confirm inactive | GPR119 counter inactive
O=C(COc1ccccc1Br)NN=C1CCCCC1	GPR151 activ 9.7 | GPR151 confirm inactive | GPR119 counter inactive
CCC(CC)C(=O)O/N=C(\N)Cc1ccc(OC)cc1	GPR151 activ 9.3 | GPR151 confirm inactive | GPR119 counter inactive
COc1cc(C(=O)N2N=C(C3CC3)CC2(O)C(F)(F)F)cc(OC)c1OC (stereo not drawn)	none
CC(C)CCNC(=O)C(Cc1ccccc1)NS(=O)(=O)c1ccc(F)cc1 (stereo not drawn)	GPR151 activ 4.9 | GPR151 confirm inactive | GPR119 counter inactive
COCC(=O)N1CCCc2ccc(NS(=O)(=O)c3cc(C)ccc3C)cc21	GPR151 activ 6.8 | GPR151 confirm inactive | GPR119 counter inactive
O=c1c(O[C@@H]2O[C@H](CO)[C@H](O)[C@H](O)[C@H]2O)c(-c2ccc(O)c(O)c2)oc2cc(O)cc(O)c12	none
Cc1ccc(-c2cnn3c(N4CCC(O)CC4)ccnc23)cc1C	none
COc1ccc(OC)c(CN2CCSCC2)c1	none
COc1cccc2cc(S(=O)(=O)c3ccc(F)cc3)c(=O)oc12	none
O=C(CCCn1c(=O)[nH]c2ccccc2c1=O)N1CCN(c2ccc(Cl)cc2)CC1	GPR151 activ 5.5 | GPR151 confirm inactive | GPR119 counter inactive
O=C(CCN1C(=O)c2ccccc2C1=O)Nc1cc([N+](=O)[O-])ccc1O	GPR151 activ 5.8 | GPR151 confirm inactive | GPR119 counter inactive
C=CCOc1c(Br)cc(/C=c2\sc3n(c2=O)C(c2ccc(OC)cc2)C(C(=O)OCC)=C(C)N=3)cc1OC (stereo not drawn)	none
CCC(C)NCCOCCOc1ccc(Br)cc1 (stereo not drawn)	none
Cc1ccc(N2CC(NC(=O)Nc3ncccc3C)CC2=O)cc1 (stereo not drawn)	GPR151 activ 5.9 | GPR151 confirm inactive | GPR119 counter inactive
Cc1ccc(-n2c(=S)sc3c(=O)n(-c4ccc(F)cc4)c(SCC#N)nc32)c(C)c1	GPR151 activ 6.3 | GPR151 confirm inactive | GPR119 counter inactive
O=c1nc(Nc2ccc([N+](=O)[O-])cc2)nc(Nc2ccccc2)[nH]1	none
CCCCN(C)C(=O)CSc1cc(C)nc2c(-c3ccccc3OC)c(C)nn12	none
O=C(NC1CCCCC1)[C@@H]1C=CCN1S(=O)(=O)c1ccccc1F	none
O=C(c1cccc(F)c1F)N1CCCCCC1	GPR151 activ 4.9 | GPR151 confirm inactive | GPR119 counter inactive
CC1=C(C(=O)OCc2ccccc2)C(c2cccc(Cl)c2)NC(=O)N1 (stereo not drawn)	GPR151 activ 5.0 | GPR151 confirm inactive | GPR119 counter inactive
O=C(c1ccc2c(c1)OCO2)N1CCN(c2ccc(Cl)cc2)CC1	GPR151 activ 5.5 | GPR151 confirm inactive | GPR119 counter inactive
CCOC(=O)c1ccc(CN(Cc2ccc(Cl)cc2Cl)S(=O)(=O)c2ccc([N+](=O)[O-])cc2)cc1	none
Cc1ccc(NC(=O)COc2ccccc2C)c(Br)c1	none
C=CCNC(=O)C1CCN(S(=O)(=O)c2ccc(Br)cc2)CC1	GPR151 activ 5.7 | GPR151 confirm inactive | GPR119 counter inactive
Cc1ccc(NC(=O)c2sc3nc(C)nc(N4CCN(c5ccccn5)CC4)c3c2C)c(Br)c1	GPR151 activ 8.8 | GPR151 confirm inactive | GPR119 counter inactive
COc1ccc(NC(=O)c2cc3cc(Cl)ccc3oc2=O)cc1	GPR151 activ 6.3 | GPR151 confirm inactive | GPR119 counter inactive
Cc1ccc(OC(=O)c2ccc(N3C(=O)c4cccc([N+](=O)[O-])c4C3=O)cc2)cc1C	GPR151 activ 5.9 | GPR151 confirm inactive | GPR119 counter inactive
COC(=O)c1ccccc1NC(=O)CN(c1ccc(F)c(Cl)c1)S(C)(=O)=O	GPR151 activ 13.0 | GPR151 confirm inactive | GPR119 counter 30.9
Cc1csc(NC(=O)CSc2nc(C3CC3)nc3sc(C)c(C)c23)n1	GPR151 activ 6.3 | GPR151 confirm inactive | GPR119 counter inactive
Nc1cccc(-c2nc3ccc(Cc4ccc5nc(-c6cccc(N)c6)[nH]c5c4)cc3[nH]2)c1	GPR151 activ 7.0 | GPR151 confirm inactive | GPR119 counter inactive
COc1c(Cl)cc(C(=O)NCc2ccc3c(c2)OCO3)cc1Cl	GPR151 activ 5.9 | GPR151 confirm inactive | GPR119 counter inactive
Nc1cc2c(cc1[N+](=O)[O-])OCCO2	none
Cc1ccccc1NC(=O)NC(C)Cc1ccco1 (stereo not drawn)	none
COc1ccc(S(=O)(=O)Nc2ccc(-c3cn4ccsc4n3)cc2)cc1C	GPR151 activ 12.9 | GPR151 confirm inactive | GPR119 counter inactive
O=C(Nc1ccc2c(c1)OCO2)C1CCC1	none
COC(=O)c1ccccc1S(=O)(=O)C1CCN(C(=O)Nc2ccc(F)cc2F)CC1	GPR151 activ 5.0 | GPR151 confirm inactive | GPR119 counter inactive
CCc1nn(C(CC)C(=O)NC2CCCC2)c(=O)c2cc3oc(C)cc3n12 (stereo not drawn)	GPR151 activ 13 | GPR151 confirm inactive | GPR119 counter inactive
Nc1nc(Nc2ccc(-n3ccnc3)cc2)cc(Nc2ccc3c(c2)OCO3)n1	none
CC(=O)c1ccc(NC(=O)CSc2nnc(C34CC5CC(CC(C5)C3)C4)n2C)cc1	GPR151 activ 6.2 | GPR151 confirm inactive | GPR119 counter inactive
CCN(c1ccccc1)c1ncnc2c1cnn2C	GPR151 activ 5.0 | GPR151 confirm inactive | GPR119 counter inactive
Cc1cc(C)cc(N=C2NC(=O)/C(=C/c3ccc(OCc4ccc(Br)cc4)cc3)S2)c1	GPR151 activ 5.7 | GPR151 confirm inactive | GPR119 counter inactive
Cc1nnc(NC(=O)Cn2c3c(c4ccccc42)CCC3)s1	none
Cc1ccccc1C(=O)Nc1ccc(S(=O)(=O)N2CCN(C)CC2)cc1	GPR151 activ 6.7 | GPR151 confirm inactive | GPR119 counter inactive
Cc1cccc(C)c1NC(=O)CSc1nnc2ncccn12	none
CCOc1ccc2cc(C#N)c(SCC(=O)NC(C)(C)C)nc2c1	GPR151 activ 7.0 | GPR151 confirm inactive | GPR119 counter inactive
O=C(O)CN(Cc1ccc(Cl)cc1)S(=O)(=O)c1ccc(Cl)cc1	GPR151 activ 5.1 | GPR151 confirm inactive | GPR119 counter inactive
CCC(C)c1ccccc1OCC(O)CNC1CCCC1 (stereo not drawn)	none
CO[C@H]1COC(=O)C/C=C/[C@H](C)[C@@H](OC)COC(=O)[C@@H](C)COC(=O)C/C=C/[C@@H]1C	GPR151 activ 6.0 (no result: TEAD-YAP block) | GPR151 confirm inactive | GPR119 counter inactive
O=C(COC(=O)c1cc(=O)c2ccccc2o1)NCc1ccccc1	none
COCC1CCN(c2nc3nonc3nc2NCc2cccs2)CC1	none
COc1ccc(-c2nc(CNS(=O)(=O)c3ccc(OC)c(OC)c3)cs2)cc1	none
CNc1ccccc1C(=O)OCC(=O)Nc1ccc(C#N)cc1	none
Cc1ccc(C(=O)Nc2ccccc2NC(=O)c2ccc(C)o2)o1	none
O=C(NCc1ccccc1Cl)c1c(O)c2ccccc2[nH]c1=O	GPR151 activ 5.0 | GPR151 confirm inactive | GPR119 counter inactive
